Test [1] is described as follows: Nuclear factor erythroid 2-related factor 2/antioxidant responsive element (Nrf2/ARE) small molecule agonists: qHTS cell viability counter screen in human keratinocytes (AID 1919968; active means well fitted curve in the direction sought with a large enough effect in the repeat runs; an effect the other way counts as inactive or inconclusive; further: nearly all actives have a fitted effect of over 55% in size; further: potency means the concentration at half of the fitted maximal effect). In outline: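 Stably transfected HaCaT (KeratinoSens), 1,500/well. Test agents in DMSO were applied for 23 h, 37 C/5% CO2. CellTiter-Fluor was incubated 1 h before the fluorescence read.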

Test [2] is described as follows: Nuclear factor erythroid 2-related factor 2/antioxidant responsive element (Nrf2/ARE) small molecule agonists: luciferase reporter gene qHTS assay in human keratinocytes (AID 1919969). Further: nearly all actives have a fitted effect of over 35% in size. Further: potency means the concentration at half of the fitted maximal effect.
Test [3] has as its target KiSS-1 receptor (Homo sapiens) (UniProt Q969F8). In words: Human kisspeptin (KISS1R) small molecule agonists, calcium flux assay in KISS1R-HEK293 cells (AID 1920064; active means well fitted curve in the direction sought with a large enough effect in the repeat runs; an effect the other way counts as inactive or inconclusive). In outline:
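After overnight (18 h) culture at 37 C/5% CO2, human KISS1R-HEK293 cells received calcium dye for 1 h, then test compound; emission at 540 nm (excitation 480 nm) was tracked for 3 min.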

Test [4] can be described thus: G protein-coupled receptor (GPCR) small molecule agonists, calcium flux assay: HEK293 wild type cell line counter screen (AID 1920065). An outline of the steps:
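Following 18 h incubation at 37 C/5% CO2, plates got calcium dye for 1 h; compounds, ATP or DMSO were then pinned in and fluorescence followed kinetically (480/540 nm).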

Test [5] can be described thus: p53 small molecule agonists, cell-based qHTS assay with rat liver microsomes (AID 1963578). An outline of the steps:
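Agonist mode in p53RE-bla reporter cells, with compounds co-incubated 16 h at 37 C alongside 0.5 mg/mL rat liver microsomes and 0.5 mg/mL NADPH (final), followed by a 2 h LiveBLAzer detection step.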

Test [6] can be described thus: p53 small molecule agonists, cell-based qHTS assay with rat liver microsomes: qHTS cell viability counter screen (AID 1963580). Further: nearly all actives have a fitted effect of over 45% in size. In outline: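 Rat liver microsome (0.5 mg/mL final) and NADPH (0.5 mg/mL final) co-incubation with compounds for 16 h at 37 C on HCT-116 p53RE-bla cells; cytotoxicity taken from intracellular ATP luminescence.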
Test [7] is described as follows: p53 small molecule agonists, cell-based qHTS assay: qHTS cell viability counter screen (AID 1963581). Further: nearly all actives have a fitted effect of over 45% in size. Further: potency means the concentration at half of the fitted maximal effect. An outline of the steps: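 qHTS counter screen: 16 h compound exposure at 37 C of p53RE-bla HCT-116 cells (4,000 per well, seeded 5 h prior), cell viability by ATP luminescence.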
Test [8] can be described thus: p53 small molecule agonists, cell-based qHTS assay (AID 1963582; active means well fitted activation curve with a large enough effect in the signal ratio in the repeat runs, not every such curve was filed as active; the % refers to the signal ratio). An outline of the steps: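 Measured: fluorescence from cleaved LiveBLAzer substrate. System: p53RE-bla cells, 16 h compound treatment at 37 C, 2 h substrate step at room temperature.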
In test [9] the target is 5-hydroxytryptamine receptor 2A (Homo sapiens) (UniProt P28223). In words: 5-hydroxytryptamine receptor 2A (HTR2A) small molecule antagonists, cell-based qHTS assay (AID 1963586). Further: nearly all actives have a fitted effect of over 45% in size. In outline:
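CHO cells stably expressing human HTR2A were plated for 18 h at 37 C, then loaded with calcium dye for 1 h. Compounds were preincubated 5 min at room temperature before DOI (4 nM solution) was added. Kinetic fluorescence was read for 3 min.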

Test [10] addresses Muscarinic acetylcholine receptor M1 (Homo sapiens) (UniProt P11229). In words: Cholinergic receptor muscarinic 1 (CHRM1) small molecule antagonists, cell-based qHTS assay (AID 1963588). Further: nearly all actives have a fitted effect of over 40% in size. Further: potency means the concentration at half of the fitted maximal effect. An outline of the steps:
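Compounds were tested at 15 concentrations in three independent runs. Dye-loaded CHRM1-CHO cells were exposed 5 min at room temperature before stimulation by acetylcholine added at 50nM. Intracellular calcium was read kinetically on FDSS for 3 min.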

Test [11] has the same target. The test is described as follows: Cholinergic receptor muscarinic 1 (CHRM1) small molecule agonists, cell-based qHTS assay (AID 1963589). Further: nearly all actives have a fitted effect of over 35% in size. In outline: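 Kinetic fluorescence (1 s intervals) of calcium-sensitive dye in human M1 CHO cells after compound addition; cells pre-incubated 18 h at 37 C/5% CO2 and dye-loaded 1 h.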
Test [12] has as its target Beta-2 adrenergic receptor (Homo sapiens) (UniProt P07550). The test is described as follows: Adrenergic beta2 receptor (ADRB2) small molecule antagonists, cell-based qHTS assay (AID 1963592). Further: series mostly up to about 92 µM; nearly all actives have a fitted effect of over 50% in size. An outline of the steps: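 Assay format: CHO-ADRB2 cells, 18-20hr seeding at 37C/5% CO2, then compound plus 1nM isoproterenol agonist mix for 0.5hr RT. Homogeneous time-resolved fluorescence cAMP detection after 1hr, expressed as 665/615 nm ratio.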

Test [13] addresses D(2) dopamine receptor (Homo sapiens) (UniProt P14416). In words: Dopamine D2 receptor (DRD2) small molecule agonists, cell-based qHTS assay (AID 1963594). Further: nearly all actives have a fitted effect of over 35% in size. Further: potency means the concentration at half of the fitted maximal effect. In outline:
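cAMP accumulation in DRD2-HEK293 cells measured by HTRF after 1 h detection; compounds added 10 min before NKH477 (200nM […]) forskolin-analogue stimulation, 30 min at room temperature, with Ro20-1724 present at 0.1 mM final.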

Test [14] has the same target. In words: Dopamine D2 receptor (DRD2) small molecule antagonists, cell-based qHTS assay (AID 1963595; active means well fitted inhibition curve with a large enough effect in the signal ratio in the repeat runs, with a control signal flat; the % refers to the signal ratio; further: potency means the concentration at half of the fitted maximal effect). An outline of the steps: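 HEK293 cells stably expressing DRD2, preincubated with 0.1 mM Ro20-1724 and compounds 10 min, were stimulated with 200 nM NKH477 plus 12 nM quinpirole for 30 min at room temperature; cAMP measured by HTRF (665/620 nm).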
Test [15] can be described thus: p53 small molecule agonists, cell-based qHTS assay with human liver microsomes: qHTS cell viability counter screen (AID 1963579). Further: nearly all actives have a fitted effect of over 45% in size. Further: potency means the concentration at half of the fitted maximal effect. An outline of the steps:
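Metabolically activated exposure: compounds, human liver microsomes and NADPH (0.5 mg/mL final apiece) were added to p53RE-bla cells seeded 5 h earlier, left 16 h at 37 C, and then assessed for viability by CellTiter-Glo luminescence.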

Test [16] addresses 5-hydroxytryptamine receptor 2A (Homo sapiens) (UniProt P28223). In words: 5-hydroxytryptamine receptor 2A (HTR2A) small molecule agonists, cell-based qHTS assay (AID 1963587). Further: nearly all actives have a fitted effect of over 30% in size. Further: potency means the concentration at half of the fitted maximal effect. An outline of the steps: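 Kinetic calcium-flux fluorescence (2 min, 1 sec intervals) after compound addition in agonist mode. HTR2A-CHO cells were cultured 18 h, then dye-loaded 1 h at 37 C.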
Test [17] can be described thus: cAMP Responsive Elements (CRE) small molecule antagonists, cell-based qHTS assay (AID 1963591; active means well fitted inhibition curve with a large enough effect in the signal ratio in the repeat runs, not every such curve was filed as active; the % refers to the signal ratio). In outline: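 Reporter line CRE-bla HEK 293T in dialyzed-FBS DMEM; cells preincubated 18 h, treated 3 h with compound plus NKH477 (0.25 uM final); LiveBLAzer FRET, 2 h RT.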
Test [18] concerns the target Beta-2 adrenergic receptor (Homo sapiens) (UniProt P07550). The test is described as follows: Adrenergic beta2 receptor (ADRB2) small molecule agonists, cell-based qHTS assay (AID 1963593).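 Further: CHO cells stably overexpressing human ADRB2.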 An outline of the steps:
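CHO cells stably over-expressing ADRB2 were plated overnight at 37C, then dosed with compounds plus a stimulation mix containing 100uM IBMX and 25uM Ro-20-1724 for 0.5hr at room temperature. cAMP was measured by HTRF competition, 1hr.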

Test [19] can be described thus: cAMP Responsive Elements (CRE) small molecule agonists, cell-based qHTS assay (AID 1963590). An outline of the steps:
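Test agents in DMSO were incubated 3 h at 37 C/5% CO2 with CRE-bla HEK 293T cells seeded 18 h earlier; LiveBLAzer B/G FRET substrate was added and read after 2 h at room temperature.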

A number with no mark means an inactive call. Results filed as inconclusive are left out. The source made the active and inactive calls. Unless noted, the call rests on the fitted dose curve.
On the % scale 0 is the no-effect control and ±100 the full control effect.

KiSS-1 receptor (Homo sapiens), sequence (Q969F8 whole entry, looked up): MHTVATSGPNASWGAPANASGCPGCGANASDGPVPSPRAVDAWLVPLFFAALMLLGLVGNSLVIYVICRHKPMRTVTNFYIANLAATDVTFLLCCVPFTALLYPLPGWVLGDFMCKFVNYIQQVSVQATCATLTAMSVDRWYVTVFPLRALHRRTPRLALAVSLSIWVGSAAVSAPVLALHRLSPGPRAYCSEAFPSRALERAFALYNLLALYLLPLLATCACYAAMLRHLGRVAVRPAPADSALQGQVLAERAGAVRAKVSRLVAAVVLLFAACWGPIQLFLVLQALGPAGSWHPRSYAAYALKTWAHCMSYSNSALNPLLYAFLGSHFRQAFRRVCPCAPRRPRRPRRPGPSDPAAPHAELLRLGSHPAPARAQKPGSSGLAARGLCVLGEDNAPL
D(2) dopamine receptor (Homo sapiens), sequence (P14416 whole entry, looked up): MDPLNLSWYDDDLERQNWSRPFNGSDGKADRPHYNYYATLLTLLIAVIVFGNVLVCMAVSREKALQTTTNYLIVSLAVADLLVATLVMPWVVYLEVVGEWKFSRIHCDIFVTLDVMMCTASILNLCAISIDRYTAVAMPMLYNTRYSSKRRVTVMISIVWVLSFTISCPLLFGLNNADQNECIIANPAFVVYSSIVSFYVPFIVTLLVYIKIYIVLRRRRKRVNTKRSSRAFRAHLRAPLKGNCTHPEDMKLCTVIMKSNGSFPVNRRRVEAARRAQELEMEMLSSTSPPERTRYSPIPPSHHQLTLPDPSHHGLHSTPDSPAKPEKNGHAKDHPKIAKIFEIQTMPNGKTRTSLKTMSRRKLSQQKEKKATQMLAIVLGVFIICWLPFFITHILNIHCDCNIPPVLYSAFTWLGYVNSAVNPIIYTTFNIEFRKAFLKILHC
Muscarinic acetylcholine receptor M1 (Homo sapiens), sequence (P11229 whole entry, looked up): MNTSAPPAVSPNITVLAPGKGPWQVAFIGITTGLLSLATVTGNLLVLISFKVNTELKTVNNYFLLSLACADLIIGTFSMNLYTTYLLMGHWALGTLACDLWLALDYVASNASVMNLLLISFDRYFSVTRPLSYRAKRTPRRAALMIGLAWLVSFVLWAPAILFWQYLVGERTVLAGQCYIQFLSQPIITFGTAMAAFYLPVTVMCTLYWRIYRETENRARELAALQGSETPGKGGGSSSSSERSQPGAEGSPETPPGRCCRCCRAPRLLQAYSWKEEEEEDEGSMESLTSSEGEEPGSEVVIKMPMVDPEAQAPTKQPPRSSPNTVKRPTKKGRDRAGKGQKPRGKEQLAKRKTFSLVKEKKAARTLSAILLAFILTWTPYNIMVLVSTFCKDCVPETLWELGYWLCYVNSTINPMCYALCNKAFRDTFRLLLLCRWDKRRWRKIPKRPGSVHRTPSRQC
5-hydroxytryptamine receptor 2A (Homo sapiens), sequence (P28223 whole entry, looked up): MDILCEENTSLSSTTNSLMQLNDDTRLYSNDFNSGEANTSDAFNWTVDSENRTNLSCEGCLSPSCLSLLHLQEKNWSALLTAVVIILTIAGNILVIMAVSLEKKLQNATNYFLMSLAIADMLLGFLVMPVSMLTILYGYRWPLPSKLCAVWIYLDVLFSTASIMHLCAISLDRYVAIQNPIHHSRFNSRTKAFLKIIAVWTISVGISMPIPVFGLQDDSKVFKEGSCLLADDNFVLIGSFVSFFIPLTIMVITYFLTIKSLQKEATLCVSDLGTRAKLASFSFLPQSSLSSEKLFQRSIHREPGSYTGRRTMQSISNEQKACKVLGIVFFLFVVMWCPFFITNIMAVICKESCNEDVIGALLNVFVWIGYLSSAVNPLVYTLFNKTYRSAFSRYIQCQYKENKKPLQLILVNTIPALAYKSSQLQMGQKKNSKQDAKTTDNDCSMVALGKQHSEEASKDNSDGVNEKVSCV
Beta-2 adrenergic receptor (Homo sapiens), sequence (P07550 whole entry, looked up): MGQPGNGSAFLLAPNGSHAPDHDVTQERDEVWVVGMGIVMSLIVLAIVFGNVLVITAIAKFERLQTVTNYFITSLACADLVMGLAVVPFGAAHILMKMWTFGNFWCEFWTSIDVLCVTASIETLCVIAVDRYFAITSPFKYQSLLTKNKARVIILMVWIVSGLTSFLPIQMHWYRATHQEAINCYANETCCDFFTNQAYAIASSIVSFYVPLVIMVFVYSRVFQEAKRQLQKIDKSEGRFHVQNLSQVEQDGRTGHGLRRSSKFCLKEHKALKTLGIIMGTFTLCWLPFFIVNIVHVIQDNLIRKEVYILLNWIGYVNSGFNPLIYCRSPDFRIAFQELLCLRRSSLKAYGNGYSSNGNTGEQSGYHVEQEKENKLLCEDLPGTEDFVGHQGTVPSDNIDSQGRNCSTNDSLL

In the case of `CCCCC(=O)O[C@]1(C(=O)CO)[C@@H](C)C[C@H]2[C@@H]3CCC4=CC(=O)C=C[C@]4(C)[C@@]3(F)[C@@H](O)C[C@@]21C`, the Potency entry in [1], in test [2], in [3], in [4], in test [5] and in test [6] was “inactive” in each case. The Potency result in test [7], in test [8], in test [9], in [10], in test [11] and in [12] was “inactive” each time. Further, the Potency entry in test [13] and in test [14] was “inactive” throughout.
Take `CCCCCCCCCCCCCCCCCC[N+](C)(C)C`: the Potency in [1] was 61.3 µM (active); in test [15], 40.9 µM (active); in [7], 16.3 µM (active); in test [16], 34.8 µM (active). The Potency result in test [2], in test [3], in [4], in [5], in test [9] and in [11] was “inactive” in each case. Besides, the Potency entry in [13] and in test [14] was “inactive” in each case.
Consider `Cn1ccc2cc3c(cc21)CCN3C(=O)Nc1cccnc1`, for which the activity change, negative = cytotoxicity in test [1] is 3.31% [at 19 µM]; in [6] it was -3.54% [at 13.5 µM]; in [7] it was -10.9% [at 13.5 µM]. The activity, positive = activation in test [2] is 26.3% [at 19 µM]. In addition, the activation in test [3] is -2.7% [at 15.8 µM]; in [4] it was 0.454% [at 11.8 µM]; in test [5] it was -2.12% [at 13.6 µM]; in test [8], -0.168% [at 13.5 µM]; in [11], -0.375% [at 15.8 µM]; in [18], -9.02% [at 19 µM]. The activation in test [13] is 16.6% [at 19 µM]. In addition, the values for the activity change, negative = inhibition in test [17], in test [12] and in test [14] were 0.0268% [at 18.9 µM], 0.687% [at 19 µM] and -0.697% [at 18.9 µM], respectively.
For the molecule `O=C1C=CC(=O)N1c1ccccc1`, the Potency is 27.3 µM (active) in [1]; 15.4 µM (active) in test [2]; 20.4 µM (active) in test [15]; 24.5 µM (active) in [16]; 13.7 µM (active) in test [14]. Also, the Potency result in [3], in test [4], in test [5], in test [9] and in test [10] was “inactive” in each case.
For the molecule `CC1(COc2ccc(CC3SC(=O)NC3=O)cc2)CCCCC1` (stereo not given), the Potency result in test [1], in test [3], in [4], in test [5], in [6] and in [7] was “inactive” throughout. In addition, the Potency entry in test [8], in test [12], in [18] and in [14] was “inactive” in each case. In addition, the Potency is 29.8 µM (active) in test [2] and 12.8 µM (active) in [13].
Turning to `CCCCNc1ccc(C(=O)OCCN(CC)CC)cc1`, the Potency entry in test [1], in [2], in test [3], in test [4], in test [15] and in test [6] was “inactive” each time. Moreover, the Potency entry in [7], in test [9], in test [16], in [19], in test [17] and in [12] was “inactive” each time. Further, the Potency entry in test [18], in [13] and in test [14] was “inactive” throughout. Further, the Potency in test [10] is 3.26 µM (active).
As to `COc1cc(N)ccc1C`, the Potency result in [1], in [2], in [3], in test [4], in [15] and in [6] was “inactive” in each case. Further, the Potency result in test [7], in test [9], in test [16], in test [10], in [11] and in [19] was “inactive” throughout. Also, the Potency result in [17], in [12], in test [18], in [13] and in test [14] was “inactive” throughout.

For the origin of these results see PubChem BioAssay (Tox21).
